Screening results deposited in PubChem by National Center for Advancing Translational Sciences (NCATS).
Only some compounds are listed: those with a hit (about 8% of all), similar ones and a draw of the others.
TSHR antag: antagonists of human thyroid stimulating hormone receptor | AID 504810 | activity change, negative = inhibition, % at 11.5 µM | 330,000 compounds, 0.2% hits | TSHR-expressing cells, TSH-stimulated cAMP HTRF, 2 h; active compounds read low | P16473;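 active means activity change below a set negative limit, meaning inhibition stronger than a set level, cut at about -70% in these data; inconclusive means activity change between two set negative limits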
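TSHR-expressing cells, 200/well, pre-treated with compound, then stimulated with EC80 TSH (4nM final) for 2 hours at 37 deg C. cAMP measured by competitive HTRF: anti-cAMP cryptate antibody in lysis buffer plus cAMP-d2, read after 30 minutes at room temperature.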
ELG1 repair inh: inhibitors of ELG1-dependent DNA repair in HEK293T cells | HEK293T ELG1-luciferase reporter, luminescence, 16 h; DNA damage induced by 5-fluorouridine | Potency, µM (series often up to 46.1 µM), most hits filed as inhibitors | 330,000 compounds, 2.3% hits | AID 504467; further: nearly all actives have a fitted effect of over 55% in size
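Reporter activity after DNA damage by 5-fluorouridine is monitored. Compound-treated cells incubate 16 hr at 37 °C, then ONE-Glo is added for 30 min before luminescence reading.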
RORgamma inh: blocks mouse ROR gamma transcriptional activity; P51450; Drosophila S2 Gal4-RORgamma UAS-luciferase reporter, 20 h; Potency, µM (series often up to 53.6 µM), actives largely listed as inhibitors; 310,000 compounds, 5.4% hits; AID 2551; further: nearly all actives have a fitted effect of over 60% in size
Target sequence (P51450 whole entry, looked up, the tested form may be a part): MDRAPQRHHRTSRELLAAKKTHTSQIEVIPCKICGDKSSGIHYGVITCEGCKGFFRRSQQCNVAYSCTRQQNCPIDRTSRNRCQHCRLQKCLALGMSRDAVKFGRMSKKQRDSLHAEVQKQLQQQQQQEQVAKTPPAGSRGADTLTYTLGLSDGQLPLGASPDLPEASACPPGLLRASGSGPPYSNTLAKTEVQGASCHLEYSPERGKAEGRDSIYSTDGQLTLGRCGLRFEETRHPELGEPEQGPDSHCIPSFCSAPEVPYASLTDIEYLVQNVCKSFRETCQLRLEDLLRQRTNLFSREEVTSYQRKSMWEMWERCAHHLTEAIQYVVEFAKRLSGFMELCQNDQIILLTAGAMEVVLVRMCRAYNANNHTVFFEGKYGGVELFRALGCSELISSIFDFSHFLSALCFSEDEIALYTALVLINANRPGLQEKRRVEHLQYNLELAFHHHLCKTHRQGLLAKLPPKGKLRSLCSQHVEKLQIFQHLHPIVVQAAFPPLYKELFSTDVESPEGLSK
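Schneider cells (Drosophila), stable Gal4 DBD–ROR gamma + UAS-luc; 1 hr cmpd preincubation; Cu2+ induction 700 uM final; 20 hr ambient; luminescence.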
Coupling enz: coupling enzyme interference in Giardia aldolase counter-screen; 290,000 compounds, 0.67% hits; activity change, negative = inhibition, % at 58.2 µM, hits read low; coupling enzyme system counterscreen, AmpLite Red fluorescence; in the data active means activity change below about -30%
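Counterscreen lacking aldolase: glyceraldehyde-3-phosphate coupling-enzyme reagent preincubated 10 min at RT with compound (at 57.5 uM final), then substrate/coupling system with AmpLite Red added; fluorescence read at 525/598 nm after 20 min RT.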
Gal4-VP16 FLuc: inhibits Gal4-VP16 luciferase reporter, ROR gamma counter-screen | Potency, µM (doses to about 53.6 µM), usual class: inhibitors | Drosophila S2 Gal4-VP16 UAS-luciferase, luminescence, 20 h | 310,000 compounds, 3.5% hits;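 further: Gal4-VP16 expression switched on by copper sulfate through the metallothionein promoter; nearly all actives have a fitted effect of over 50% in size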
A number is an active result; [ ] = another dose, or the depositor's remark. Unless noted, the call rests on the fitted dose curve; in most records, active means well fitted curve in the direction sought with a large enough effect; inconclusive means small, poorly fitted or top-dose-only effect, or another doubt; inactive means no such curve, though single readings can be large; an effect the other way counts as inactive or inconclusive.

For S=C(Nc1ccccc1)N1CCOCCOCCN(C(=S)Nc2ccccc2)CCOCCOCC1 the results were TSHR antag inactive, ELG1 repair inh inactive, RORgamma inh 17.8µM, Coupling enz inactive and Gal4-VP16 FLuc inactive.
Cc1ccc(CNCCCSc2nc(C)cc(C)n2)cc1 was read as TSHR antag inactive, ELG1 repair inh inactive, RORgamma inh inconclusive, Coupling enz inactive and Gal4-VP16 FLuc 2µM.
Screening CC(C)(C)C(=O)N1CCN(c2ccc(Cl)cc2[N+](=O)[O-])CC1 returned TSHR antag inactive, ELG1 repair inh inactive, RORgamma inh inactive, Coupling enz inactive and Gal4-VP16 FLuc inactive.
Screening O=C(OCCN1CCN(C2=NS(=O)(=O)c3ccccc32)CC1)c1ccccc1F returned TSHR antag inconclusive, ELG1 repair inh inactive, RORgamma inh inactive, Coupling enz inactive and Gal4-VP16 FLuc inactive.
O=C(/C=C/c1cccc([N+](=O)[O-])c1)Nc1cccc(NC(=O)c2cccs2)c1 was read as TSHR antag inactive, ELG1 repair inh 18µM, RORgamma inh inconclusive, Coupling enz inactive and Gal4-VP16 FLuc inactive.
Screening CC(C)Nc1nc(Oc2ccc(Cl)cc2Cl)cc(C(F)(F)F)n1 returned TSHR antag inactive, ELG1 repair inh inactive, RORgamma inh 25µM, Coupling enz inactive and Gal4-VP16 FLuc inconclusive.
Screening CC(OC(=O)CCN=C1NS(=O)(=O)c2ccccc21)C(=O)Nc1ccccc1F (stereo unspecified) returned TSHR antag inactive and ELG1 repair inh inactive.
For COc1ccc(C(=O)/C=C2/C(=O)Nc3ccccc32)c(OC)c1 the results were TSHR antag inactive, ELG1 repair inh inactive, RORgamma inh inconclusive, Coupling enz inactive and Gal4-VP16 FLuc inconclusive.
Screening CC1Cc2cc(/C(O)=C3/C(=O)C(=O)N(CCN4CCOCC4)C3c3ccc([N+](=O)[O-])cc3)ccc2O1 (stereo unspecified) returned TSHR antag inactive, ELG1 repair inh inactive, RORgamma inh inactive, Coupling enz inactive and Gal4-VP16 FLuc inactive.
Screening Cc1ccc(C(=O)/C=C/Nc2cccc(O)c2)cc1 returned TSHR antag inactive, ELG1 repair inh inconclusive, RORgamma inh 2.2µM, Coupling enz inactive and Gal4-VP16 FLuc 1µM.
O=C(Oc1cccc2cccnc12)c1ccco1 was read as TSHR antag inactive, ELG1 repair inh inactive, RORgamma inh 1.6µM, Coupling enz inactive and Gal4-VP16 FLuc 4µM.
For Cc1nnc(NC(=O)C2CCCN2C(=O)Nc2ccccc2)s1 (stereo unspecified) the results were TSHR antag inactive, ELG1 repair inh inconclusive, RORgamma inh inactive, Coupling enz inactive and Gal4-VP16 FLuc inactive.
For CCOC(=O)N1CCN(S(=O)(=O)c2ccc(C(=O)NNc3nc4cc(C)cc(C)c4s3)cc2)CC1 the results were TSHR antag inactive, ELG1 repair inh inactive, RORgamma inh 11µM, Coupling enz inactive and Gal4-VP16 FLuc 5µM.
Screening Cc1c(C(=O)OCC(=O)c2c(N)n(CC(C)C)c(=O)n(C)c2=O)oc2ccccc12 returned TSHR antag inactive, ELG1 repair inh 10µM, RORgamma inh inconclusive, Coupling enz inactive and Gal4-VP16 FLuc inactive.
`CC(=O)NCc1ccc(C(=O)CSc2nnc(C3CC3)n2C2CC2)cc1` gave TSHR antag inactive and ELG1 repair inh inactive.
COc1ccc(CCNC(=S)c2ccccc2)cc1OC was read as TSHR antag inactive, ELG1 repair inh inconclusive, RORgamma inh inconclusive, Coupling enz inactive and Gal4-VP16 FLuc 16µM.
For CCN(CC)c1ccc(-c2n[nH]c(=S)n2-c2ccccc2)cc1 the results were TSHR antag inactive, ELG1 repair inh inconclusive, RORgamma inh 1.6µM, Coupling enz inactive and Gal4-VP16 FLuc inactive.
Screening O=C(Cc1ccc(Cl)cc1)Nc1ccc(NC(=O)c2ccccc2)cc1 returned TSHR antag inactive, ELG1 repair inh inactive, RORgamma inh inactive, Coupling enz inactive and Gal4-VP16 FLuc inactive.
For COc1ccccc1C(=O)CN1C(=O)NC2(CCc3ccccc32)C1=O (stereo unspecified) the results were TSHR antag inactive and ELG1 repair inh inactive.
Screening CCOC(=O)c1c(C)[nH]c(C)c1S(=O)(=O)NC(C)Cc1ccco1 (stereo unspecified) returned TSHR antag inactive, ELG1 repair inh inactive, RORgamma inh inactive and Gal4-VP16 FLuc inactive.
Cc1cccc(NC(=S)N(c2ccccc2)C(C)C)c1C was read as TSHR antag inactive, ELG1 repair inh inactive, RORgamma inh 14µM, Coupling enz inactive and Gal4-VP16 FLuc 25µM.
O=C(CSc1ccc(-c2ccccn2)nn1)c1ccc([N+](=O)[O-])cc1 was read as TSHR antag inactive, ELG1 repair inh inactive, RORgamma inh 4.5µM, Coupling enz inactive and Gal4-VP16 FLuc inconclusive.
`Cc1ccn2cc(CC(=O)O)nc2c1` gave TSHR antag inactive, ELG1 repair inh inactive, RORgamma inh inactive, Coupling enz inactive and Gal4-VP16 FLuc inactive.
For CC#CCN1c2ccccc2[C@]23C[C@@H](C(=O)OC)N(S(=O)(=O)c4ccc(Br)cc4)C2=NC(C(=O)OC)=C(C(=O)OC)[C@H]13 the results were Coupling enz inactive.
`O=C(Nc1ccccc1)N1CCC2(CC1)CCN(C(=O)c1csnn1)CC2` gave RORgamma inh inactive, Coupling enz inactive and Gal4-VP16 FLuc inactive.
COc1cccc(NC(=O)Cn2c(=O)n(CCC(=O)NC3CCN(Cc4ccccc4)CC3)c(=O)c3ccccc32)c1 was read as TSHR antag inactive, ELG1 repair inh inactive, RORgamma inh inactive, Coupling enz inactive and Gal4-VP16 FLuc inactive.
C=C(C(=O)c1ccccc1)C(C(=C)C(=O)c1ccccc1)c1ccc(OC)cc1 was read as TSHR antag inactive, ELG1 repair inh 16.4µM, RORgamma inh inactive, Coupling enz inactive and Gal4-VP16 FLuc inactive.
For Oc1ccc(C(O)CNCCCCCCNCC(O)c2ccc(O)c(O)c2)cc1O (stereo unspecified) the results were RORgamma inh inactive and Gal4-VP16 FLuc inactive.
`COc1ccc(C(=O)/C=C/C(=O)N(Cc2ccccc2)C(C(=O)NC2CCCCC2)c2ccncc2)c(O)c1` (stereo unspecified) gave TSHR antag inactive, ELG1 repair inh inconclusive, RORgamma inh inactive[10 µM], Coupling enz inactive and Gal4-VP16 FLuc inactive.
`Cc1cc(Br)ccc1NC(=O)CN(C)C(=O)c1ccc2ccccc2n1` gave TSHR antag inactive and ELG1 repair inh inconclusive.
For CC(C)c1ccc(C(CC(=O)O)N2Cc3ccccc3C2=O)cc1 (stereo unspecified) the results were TSHR antag inactive, ELG1 repair inh inactive, RORgamma inh inactive, Coupling enz inactive and Gal4-VP16 FLuc inactive.
For COc1ccc(N2CCN(c3nc4c(C)cccn4c(=O)c3/C=C(\C#N)C(N)=O)CC2)cc1 the results were TSHR antag inactive, ELG1 repair inh 13µM, RORgamma inh inactive, Coupling enz inactive and Gal4-VP16 FLuc inactive.
CC(C)c1nnc(NC(=O)c2nc(S(=O)(=O)Cc3ccc(F)cc3)ncc2Cl)s1 was read as TSHR antag -75, ELG1 repair inh inconclusive, RORgamma inh 11µM and Gal4-VP16 FLuc inconclusive.
